# Data taken from the supplement of paper PMC6555819.
# Columns and labels:
# Assay in all cases: PBM binding z-score (relative to random genomic background probes); higher = stronger binding; sequences stand for … in GC…GCGATTGACAGCGTAGAATGAAGG
# [1] = tested on: PPARg:RXRa DBDmut IVT, anti-RXR (DBD mutation: RXRa K156A/R161A, NR concentration 270 nM, RXRa partner concentration 90 nM)
# Procedure, shortened: (§1)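 Scanned fluorescence from custom Agilent 4×180K protein-binding microarrays was regression-normalized. Binding z-scores use random background probes as reference. Ligand-free nuclear receptor dimers were incubated on the arrays for 1 h and detected with antibodies against each partner (one per run).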
# [2] = tested on: PPARg:RXRa IVT, anti-PPARg (NR concentration 270 nM, RXRa partner concentration 90 nM)
# Procedure, shortened: as §1
# [3] = tested on: PPARg DBDmut:RXRa IVT, anti-PPARg (DBD mutation: PPARg1 K132A/R137A, NR concentration 270 nM, RXRa partner concentration 90 nM)
# Procedure, shortened: as §1
# [4] = tested on: PPARg DBDmut IVT, anti-PPARg (DBD mutation: PPARg1 K132A/R137A, NR concentration 270 nM)
# Procedure, shortened: as §1
# [5] = tested on: PPARg homodimer (NR concentration 180 nM)
# Procedure, shortened: as §1
# [6] = tested on: PXR:RXRa (NR concentration 270 nM, RXRa partner concentration 90 nM)
# Procedure, shortened: as §1
# [7] = tested on: PXR homodimer (NR concentration 270 nM)
# Procedure, shortened: as §1
# [8] = tested on: RARa:RXR (NR concentration 270 nM, RXRa partner concentration 90 nM)
# Procedure, shortened: as §1
# [9] = tested on: RARa homodimer (NR concentration 270 nM)
# Procedure, shortened: as §1
# [10] = tested on: RARb:RXRa (NR concentration 270 nM, RXRa partner concentration 90 nM)
# Procedure, shortened: as §1
Sequence,PBM binding z-score [1],PBM binding z-score [2],PBM binding z-score [3],PBM binding z-score [4],PBM binding z-score [5],PBM binding z-score [6],PBM binding z-score [7],PBM binding z-score [8],PBM binding z-score [9],PBM binding z-score [10]
GGGACTGGGGCAAAGCAGGTTACCATAAGGTTGG,4.85,5.97,0.631,0.017,1.03,1.21,0.82,1.18,-0.119,1.39
CCTACTGGGCCAACGGTCATTGATTCCAATGCTC,3.68,4.73,-0.311,-0.326,0.249,-0.304,0.00743,-0.143,-0.558,1.37
TCTTGTAGATCAAAGGTTAAAAAAGCCGAAGCCT,2.16,3.58,0.744,0.625,1.22,2.17,0.0944,3.21,0.327,1.69
CCAGACAGGTGAGAAGGCAACTCAGCCTCGATTA,0.42,0.413,-0.447,-0.637,0.166,-0.0948,-0.133,-0.209,0.0696,0.272
TCAGACAGGGGAAGGTAACTCAGGTACGCAGTCG,2.26,0.171,0.134,-0.73,0.755,0.624,0.441,0.193,0.801,0.352
CCTAGCAGGCCATGGTCACTCAAGCATTTCGCTT,1.57,0.401,-1.7,-1.39,-0.683,-0.611,-0.713,-0.498,-0.226,0.678
AGTCAAAGTTCACTAGGTAACTTAAGATTCAGCT,2.47,4.8,2.06,1.17,1.24,4.02,2.95,3.07,1.01,4.73
TCATATAGGTAAACACGTGAAAGTCCGTAAGTTA,4.07,2.96,0.9,1.04,0.24,0.722,0.241,0.769,1.1,0.364
GCGACTGGGGCAAAGCGGGTTACCATAAGGTTGG,4.18,3.67,-0.432,-0.894,-0.11,0.293,-0.451,0.625,-0.887,0.922
CGTCCAGGGTCATAGGAGGTCAGTGAAGACAGAT,1.75,3.92,0.473,-0.113,4.96,6.84,2.73,6.61,2.39,4.79
TAGCCTAGGTCATGAGCCAGTATACCACGCGAAC,1.81,3.11,-0.211,0.0511,1.45,1.61,-0.537,2.64,0.534,3.58
CCTAGTTGGTCAAGGTCACAGACGCTATAGGTAC,2.26,3.92,0.729,0.0985,3.27,4.21,2.19,4.66,2.61,4.28
AGAATGAGGTTAAGATCTGGGAAACAGAATACAT,2.76,3,1.23,0.832,0.543,1.03,0.115,1.69,0.301,1.9
ATGTCTAGGTAACCAAGTTCAGTGAATGCCGAAC,2.35,2.35,0.0462,-0.029,0.338,2,1.53,0.884,-0.202,1.21
CCTAGCAGGCCAATCTGGCTCACTCAAGGCTTGA,1.35,0.117,-2.07,-1.06,-0.294,-0.913,-1.16,-0.795,-0.522,-0.16
TCTCGGAGGACACGAAAGTCAGAGCTTTCCAGAG,1.13,0.191,-0.706,-0.594,-0.882,-0.408,-0.694,-0.237,-0.903,1.28
CCTATTAGTTGACCATAAGGGCGACCGAAGCTCG,0.603,0.201,-0.102,0.933,2.13,0.235,0.541,0.509,1.68,0.951
CGAACTAGGCCATCCAGGACAGTGAATACATTGA,6,5.51,0.953,0.808,0.048,-0.289,-0.148,0.254,0.507,0.809
TCTTCTAGATCAAGCAGGTTAAGAAAGCCTGAGT,1.76,0.683,0.767,0.698,0.504,0.69,0.108,0.523,-0.00815,0.276
GGAACGCGGGCAAGTTGATAGCAGAGTTTGATGG,-0.223,-0.448,-0.461,-1.56,-0.831,-0.588,-0.209,-0.839,-1.25,0.294
GCTAACGGGTCAAAGGTTATAGCATGAATAGAAT,3.51,5.64,0.399,0.838,1.81,5.59,0.2,7.51,0.254,4.19
CCTCAGAGGACAACAGGAGGTCAGAGCTGCCAGA,0.559,0.422,-0.428,-1.85,1.69,2.04,0.295,2.24,0.569,3.46
CCTTACGGGTCACTCCAGGTTATAGCTTCGGAGT,3.23,3.56,0.585,0.163,2.23,4.98,0.446,3.52,1.34,3.72
TCTATTAGTTGATTAGGGCCACCGAAACAGCGGA,1.82,0.608,0.893,0.609,0.28,0.517,0.469,0.615,1.05,0.596

Sequence,PBM binding z-score [1],PBM binding z-score [2],PBM binding z-score [3],PBM binding z-score [4],PBM binding z-score [5],PBM binding z-score [6],PBM binding z-score [7],PBM binding z-score [8],PBM binding z-score [9],PBM binding z-score [10]
TGTCAAAGTTCAAAGGTAACGCAAGTATCCACAC,0.302,4.95,0.987,0.888,3.82,6.07,4.47,7.09,1.84,5.19
TCTTGTAGATCAGCAGCTTAAGAAAGCTGGCCAA,1.33,-0.294,-1.1,-0.39,-0.337,-0.0714,-0.755,0.087,-0.736,-0.491
CTCGAAAGGTCGGTTGACGTGAGTATACGGATAA,0.129,0.68,0.821,0.0479,0.644,1.01,-0.25,1.5,-0.0456,2.91
AGAACGAGGGCACACTGAGTTGATAGCAGAGTAG,3.87,3.8,0.337,0.314,0.871,1.29,0.305,0.924,0.142,2.16
AATACAGCGTCACTAGGCCAGAGTAGGTACGAAT,0.487,1.5,-0.275,0.0334,-0.38,-0.519,-0.407,-0.516,-0.0306,-0.113
CCTAGCAGGCCAATCTGGGTCACTCCAGGCTTGA,4.25,4.76,-0.633,-1.01,0.639,0.543,-0.635,0.754,-0.716,1.48
CTACCAAGGTGAAGAAGGTCGTTGATTACTATTC,1.68,1.84,0.127,-0.276,0.69,1.53,0.655,1.48,0.317,1.74
CGTCCAAGGTCAAAGGTCAGTGAGGAGATGACGG,4.27,5.57,0.435,-0.522,6.24,7.08,2.54,8.87,5.49,5.85
GCAGACAGGTGAAACGCAGGTAACTCTGGGTGGC,1.28,0.558,-1.09,-1.05,-0.859,-0.322,-1.1,0.0559,-1.16,0.63
ATCTCTAGGTAAAACTTCAGTGAATCCCGAGGAT,1.85,1.8,1.22,0.94,-0.0625,-0.0735,0.231,-0.12,0.676,0.128
CCTGCTAGGTAATGGTCAGCTAATCTACAGTATG,1.12,0.132,-0.293,-0.811,-0.722,-0.534,-0.524,-0.39,0.217,0.113
TCTTGTAGGTCAACAGGAGGTTAAGAAAGATCGA,6.99,8.17,2.81,3.87,2.63,3.9,-0.245,4.71,0.468,4.57
CCTCGGAGGACAACAGGAGTTCAGAGCTGCCAGA,-0.298,-1,-2.34,-1.22,0.513,1.92,1.78,0.366,0.371,1.67
CAAACTACGTCAAGAGGTCAAAGTCCGCTTCCCG,1.03,2.44,1.05,0.608,3.36,5.8,3.22,6.09,1.56,4.01
ATATGTAGGTTACATCCGGCTCATTCAGGCTATG,7.66,6.94,2.85,2.21,0.844,0.18,0.0469,0.506,0.258,1.07
AGAACGAGGGCAATGAGATGATAGCACGGGTGGC,3.28,2.47,1.03,0.417,0.45,0.149,0.0572,0.235,0.363,2.05
TCTAGTTGGTCAAAGGTGACACACTCGAAATGCG,3.81,4.76,1.03,1.64,2.13,2.14,0.548,2.88,1.33,2.38
TCTGCTAGGTCAGATGGTCAGCTAACGAGCTGCC,2.66,2.86,0.906,-0.32,0.276,0.315,-0.95,1.22,-1.27,3.32
GTACCAAGGTGAATAGGTCGTTCATGAGTAGGCG,1.96,2.71,0.421,-1.06,0.765,0.908,-0.0414,1.62,-0.236,2.12
GGAATGAGGGCAAAGTTGATAGCATCTGTCGACG,5.52,4.71,1.48,0.0505,0.811,1.43,0.53,1.95,0.171,2.36
AGTCAAAGTTCGCTAGGTAACGTAAGATTCAGCT,0.109,1.13,0.0923,0.244,0.129,0.563,0.141,0.661,0.175,2
ACCGAAAGGTCGACGAGGTGAGTATACACCGTTT,1.08,2.03,0.47,0.38,1.27,2.93,0.279,3.29,0.4,4.19
TCTAGTTGGTCAAAGGTCGCACACTCGAAATGCG,3.09,5.25,1.76,1.51,4.25,3.78,0.71,5.01,1.36,3.29
ACTAGCAGGCCAAGGGTCACTCATGATTAGTCCG,1.25,3.63,0.294,-0.197,2.62,3,-0.0152,4.04,0.642,3.41
